Results published in the supplement of paper PMC6555819.

The sequences below were run on FXR:RXRa (NR concentration 270 nM, RXRa partner concentration 90 nM) (assay: PBM binding z-score (relative to random genomic background probes); higher = stronger binding; sequences stand for … in GC…GCGATTGACAGCGTAGAATGAAGG).
Procedure, shortened: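 Each nuclear receptor dimer, without ligand, was incubated for 1 h on custom Agilent 4×180K protein-binding microarrays. Binding was detected with antibodies against each partner (one per run), and scanned fluorescence was regression-normalized. The binding z-scores are referenced to random human genomic background probes.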

Row | Sequence | PBM binding z-score
1 | GCATATAGGTAATACAAGGTGAAAGTTCGATTGT | 1.05
2 | GATACAGGGTCAAGGCCAGACTACGCGTATTGAT | 6.8
3 | TCGGCTAGGTCAGTTGGTCAGCTAACGAGCTGCC | 1.1
4 | AGTAAAAGTTCAGGACGAGGTAACGTAAAGCACG | 3.83
5 | AGAACGAGGGCAATGAGTTGATAACACGGGTGGC | 0.198
6 | TGAATGAGGTTATAAGCTCAGGGAACGTTGCAAA | 1.24
7 | TCTATTAGTTGATTAGGGCATCCGAAACAGCGGA | 0.685
8 | ATATGTAGGTTAAGGGTAATTCAGGTTGGTTCGC | 1.39
9 | CAAACTAGGTCACAGAGGTCAAATTCCGTGCGTA | 7.61
10 | CGAACGAGGGCATGAGTGGATAGCAAATGCCGAT | 0.364
11 | CCGAGTAGGTTATGGGGCATTCCGGCAACGGTGA | 0.0637
12 | CGTCCCAGGTCATAGGAGGTCAGTGAAGACAGAT | 5.9
13 | TTACCAAGTTGAAGGTCGTTGATCCCTCTGTAGA | 2.26
14 | GCACCAAGGTGAATAGGTCGTTGATGAGTAGGCG | 0.712
15 | ATCGAAAGGTCGTGAGGTGAGTAGACAGAAAGGC | 5.21
16 | CGAACTAGGTGATCCAGGACAGTGAATACATTGA | -0.144
17 | TCTTGTAGATTAACAGGAGGTTAAGAAAGATCGA | 0.498
18 | AGAATGAGGTTATTAATATCAGGGAATTGCGGTC | 1.19
